{"source": "PubChem BioAssay AID1159580", "about": "(chemical genetic matrix, 2015)", "test": "chemical genetic growth profiling, strain panel (AID 1159580);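 also: tested at 20 µM; growth read once vehicle control cultures reached saturation at 30 °C; 1 = growth at the plate median or of vehicle wells; lower values mean less growth of the strain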", "details": "S. cerevisiae deletion strains, growth OD", "note": "Several values for one entry are separate records, joined by “and”; a condition that tells them apart may be missing. Equal values may be shown once. The campaign covered roughly 5,500 compounds. About 2,000 (36%) were called active. Roughly 18% stayed inconclusive and do not appear here. Rule as the data show it: active = normalized growth mostly below about 0.91 (no sharp cut-off); inconclusive = no clear call, values can overlap the other calls; inactive = mostly above about 0.92. The list shows a part of the results."}
{"smiles": "CC(CCC(=O)O)[C@H]1CCC2C3CC[C@@H]4C[C@H](O)CC[C@]4(C)C3CC[C@@]21C", "note": "(some centres not stated)", "values": [{"measurement": "normalized growth", "setting": "locus YAL013W, strain DEP1, stronger effect = lower value", "value": "0.831 (active)"}, {"measurement": "normalized growth", "setting": "locus YAL021C, strain ccr4, stronger effect = lower value", "value": "0.982 (inactive)"}, {"measurement": "normalized growth", "setting": "locus YAL026C, strain drs2, stronger effect = lower value", "value": "0.946 (inactive)"}, {"measurement": "normalized growth", "setting": "locus YAL030W, strain snc1, stronger effect = lower value", "value": "0.989 (inactive)"}, {"measurement": "normalized growth", "setting": "locus YBL061C, strain skt5, stronger effect = lower value", "value": "1.03 (inactive)"}, {"measurement": "normalized growth", "setting": "locus YBR009C, strain hhf1, stronger effect = lower value", "value": "0.888 (active)"}, {"measurement": "normalized growth", "setting": "locus YBR021W, strain FUR4, stronger effect = lower value", "value": "0.932 (inactive)"}, {"measurement": "normalized growth", "setting": "locus YBR023C, strain chs3, stronger effect = lower value", "value": "0.924 (inactive)"}, {"measurement": "normalized growth", "setting": "locus YBR171W, strain sec66, stronger effect = lower value", "value": "1.01 (inactive)"}, {"measurement": "normalized growth", "setting": "locus YBR229C, strain ROT2, stronger effect = lower value", "value": "1.04 (inactive)"}, {"measurement": "normalized growth", "setting": "locus YBR231C, strain swc5, stronger effect = lower value", "value": "0.939 (inactive)"}, {"measurement": "normalized growth", "setting": "locus YBR279W, strain paf1, stronger effect = lower value", "value": "1.01 (inactive)"}, {"measurement": "normalized growth", "setting": "locus YCL011C, strain gbp2, stronger effect = lower value", "value": "0.974 (inactive)"}, {"measurement": "normalized growth", "setting": "locus YCL016C, strain dcc1, stronger effect = lower value", "value": "0.909 (active)"}, {"measurement": "normalized growth", "setting": "locus YCL029C, strain bik1, stronger effect = lower value", "value": "0.993 (inactive)"}, {"measurement": "normalized growth", "setting": "locus YCL061C, strain MRC1, stronger effect = lower value", "value": "0.931 (inactive)"}, {"measurement": "normalized growth", "setting": "locus YCL069W, strain vba3, stronger effect = lower value", "value": "1 (inactive)"}, {"measurement": "normalized growth", "setting": "locus YCR088W, strain abp1, stronger effect = lower value", "value": "0.993 (inactive)"}, {"measurement": "normalized growth", "setting": "locus YDL005C, strain med2, stronger effect = lower value", "value": "1.01 (inactive)"}, {"measurement": "normalized growth", "setting": "locus YDL035C, strain GPR1, stronger effect = lower value", "value": "0.528 (active)"}, {"measurement": "normalized growth", "setting": "locus YDL040C, strain nat1, stronger effect = lower value", "value": "1.03 (inactive)"}, {"measurement": "normalized growth", "setting": "locus YDL074C, strain BRE1, stronger effect = lower value", "value": "0.698 (active)"}, {"measurement": "normalized growth", "setting": "locus YDL101C, strain DUN1, stronger effect = lower value", "value": "0.713 (active)"}, {"measurement": "normalized growth", "setting": "locus YDL185W, strain tfp1, stronger effect = lower value", "value": "1.04 (inactive)"}, {"measurement": "normalized growth", "setting": "locus YDL192W, strain arf1, stronger effect = lower value", "value": "0.856 (active)"}, {"measurement": "normalized growth", "setting": "locus YDR001C, strain nth1, stronger effect = lower value", "value": "1.02 (inactive)"}, {"measurement": "normalized growth", "setting": "locus YDR069C, strain doa4, stronger effect = lower value", "value": "0.947 (inactive)"}, {"measurement": "normalized growth", "setting": "locus YDR101C, strain arx1, stronger effect = lower value", "value": "0.977 (inactive)"}, {"measurement": "normalized growth", "setting": "locus YDR137W, strain rgp1, stronger effect = lower value", "value": "0.452 (active)"}, {"measurement": "normalized growth", "setting": "locus YDR159W, strain sac3, stronger effect = lower value", "value": "0.925 (inactive)"}, {"measurement": "normalized growth", "setting": "locus YDR162C, strain NBP2, stronger effect = lower value", "value": "0.208 (active)"}, {"measurement": "normalized growth", "setting": "locus YDR195W, strain ref2", "value": "1.07 (inactive)"}, {"measurement": "normalized growth", "setting": "locus YDR297W, strain sur2, stronger effect = lower value", "value": "1 (inactive)"}, {"measurement": "normalized growth", "setting": "locus YDR318W, strain mcm21, stronger effect = lower value", "value": "0.951 (inactive)"}, {"measurement": "normalized growth", "setting": "locus YDR334W, strain swr1, stronger effect = lower value", "value": "0.989 (inactive)"}, {"measurement": "normalized growth", "setting": "locus YDR335W, strain msn5, stronger effect = lower value", "value": "0.926 (inactive)"}, {"measurement": "normalized growth", "setting": "locus YDR388W, stronger effect = lower value", "value": "1.01 (inactive)"}, {"measurement": "normalized growth", "setting": "locus YDR392W, strain spt3, stronger effect = lower value", "value": "0.735 (active)"}, {"measurement": "normalized growth", "setting": "locus YDR502C, strain sam2, stronger effect = lower value", "value": "0.878 (active)"}, {"measurement": "normalized growth", "setting": "locus YEL003W, strain gim4, stronger effect = lower value", "value": "0.94 (inactive)"}, {"measurement": "normalized growth", "setting": "locus YEL037C, strain rad23, stronger effect = lower value", "value": "0.994 (inactive)"}, {"measurement": "normalized growth", "setting": "locus YEL061C, strain CIN8 (second series), stronger effect = lower value", "value": "1.01 (inactive)"}, {"measurement": "normalized growth", "setting": "locus YEL061C, strain CIN8, stronger effect = lower value", "value": "0.912 (active)"}, {"measurement": "normalized growth", "setting": "locus YER015W, strain faa2, stronger effect = lower value", "value": "0.907 (active)"}, {"measurement": "normalized growth", "setting": "locus YER016W, strain bim1, stronger effect = lower value", "value": "1 (inactive)"}, {"measurement": "normalized growth", "setting": "locus YER110C, stronger effect = lower value", "value": "1.07 (inactive)"}, {"measurement": "normalized growth", "setting": "locus YER111C, strain swi4, stronger effect = lower value", "value": "1.01 (inactive)"}, {"measurement": "normalized growth", "setting": "locus YER155C, strain BEM2 (second series), stronger effect = lower value", "value": "1.04 (inactive)"}, {"measurement": "normalized growth", "setting": "locus YER155C, strain BEM2, stronger effect = lower value", "value": "0.852 (active)"}, {"measurement": "normalized growth", "setting": "locus YER167W, strain BCK2, stronger effect = lower value", "value": "0.906 (inactive)"}, {"measurement": "normalized growth", "setting": "locus YFR010W, strain ubp6, stronger effect = lower value", "value": "0.982 (inactive)"}, {"measurement": "normalized growth", "setting": "locus YGL078C, strain dbp3, stronger effect = lower value", "value": "0.926 (inactive)"}, {"measurement": "normalized growth", "setting": "locus YGL086W, strain mad1, stronger effect = lower value", "value": "0.923 (active)"}, {"measurement": "normalized growth", "setting": "locus YGL167C, strain pmr1, stronger effect = lower value", "value": "0.988 (inactive)"}, {"measurement": "normalized growth", "setting": "locus YGL173C, strain kem1, stronger effect = lower value", "value": "0.701 (active)"}, {"measurement": "normalized growth", "setting": "locus YGL227W, strain vid30, stronger effect = lower value", "value": "1 (inactive)"}, {"measurement": "normalized growth", "setting": "locus YGL240W, strain doc1, stronger effect = lower value", "value": "0.89 (inactive)"}, {"measurement": "normalized growth", "setting": "locus YGL248W, strain PDE1, stronger effect = lower value", "value": "0.827 (active)"}, {"measurement": "normalized growth", "setting": "locus YGL253W, strain hxk2, stronger effect = lower value", "value": "0.989 (inactive)"}, {"measurement": "normalized growth", "setting": "locus YGR078C, strain PAC10, stronger effect = lower value", "value": "0.757 (active)"}, {"measurement": "normalized growth", "setting": "locus YGR135W, strain pre9, stronger effect = lower value", "value": "0.84 (active)"}, {"measurement": "normalized growth", "setting": "locus YGR229C, strain SMI1, stronger effect = lower value", "value": "0.356 (active)"}, {"measurement": "normalized growth", "setting": "locus YGR252W, strain gcn5, stronger effect = lower value", "value": "0.792 (inactive)"}, {"measurement": "normalized growth", "setting": "locus YHR013C, strain ard1, stronger effect = lower value", "value": "1.01 (inactive)"}, {"measurement": "normalized growth", "setting": "locus YHR027C, strain rpn1, stronger effect = lower value", "value": "0.94 (inactive)"}, {"measurement": "normalized growth", "setting": "locus YHR030C, strain SLT2, stronger effect = lower value", "value": "0.762 (active) and 0.955 (inactive)"}, {"measurement": "normalized growth", "setting": "locus YHR079C, strain IRE1 (second series), stronger effect = lower value", "value": "1.06 (inactive)"}, {"measurement": "normalized growth", "setting": "locus YHR079C, strain IRE1, stronger effect = lower value", "value": "0.955 (inactive)"}, {"measurement": "normalized growth", "setting": "locus YHR094C, strain hxt1, stronger effect = lower value", "value": "1.08 [resistant] (active)"}, {"measurement": "normalized growth", "setting": "locus YHR129C, strain ARP1, stronger effect = lower value", "value": "0.791 (active)"}, {"measurement": "normalized growth", "setting": "locus YHR142W, strain chs7, stronger effect = lower value", "value": "0.873 (active)"}, {"measurement": "normalized growth", "setting": "locus YHR200W, strain rpn10, stronger effect = lower value", "value": "1.02 (inactive)"}, {"measurement": "normalized growth", "setting": "locus YIL066C, strain RNR3, stronger effect = lower value", "value": "0.79 (active)"}, {"measurement": "normalized growth", "setting": "locus YIL073C, strain SPO22, stronger effect = lower value", "value": "0.937 (inactive)"}, {"measurement": "normalized growth", "setting": "locus YIL125W, strain kgd1, stronger effect = lower value", "value": "1.04 (inactive)"}, {"measurement": "normalized growth", "setting": "locus YIR030C, strain dcg1, stronger effect = lower value", "value": "1.04 (inactive)"}, {"measurement": "normalized growth", "setting": "locus YJL092W, strain hpr5, stronger effect = lower value", "value": "0.966 (inactive)"}, {"measurement": "normalized growth", "setting": "locus YJL095W, strain BCK1 (second series), stronger effect = lower value", "value": "0.893 (active)"}, {"measurement": "normalized growth", "setting": "locus YJL095W, strain BCK1, stronger effect = lower value", "value": "0.522 (active) and 0.953 (inactive)"}, {"measurement": "normalized growth", "setting": "locus YJL115W, strain asf1, stronger effect = lower value", "value": "1.01 (inactive)"}, {"measurement": "normalized growth", "setting": "locus YJL129C, strain trk1, stronger effect = lower value", "value": "0.914 (inactive)"}, {"measurement": "normalized growth", "setting": "locus YJL134W, strain LCB3, stronger effect = lower value", "value": "1.04 (inactive)"}, {"measurement": "normalized growth", "setting": "locus YJL154C, strain vps35, stronger effect = lower value", "value": "0.997 (inactive)"}, {"measurement": "normalized growth", "setting": "locus YJL164C, strain tpk1, stronger effect = lower value", "value": "0.92 (inactive)"}, {"measurement": "normalized growth", "setting": "locus YJL166W, strain qcr8, stronger effect = lower value", "value": "0.83 (active)"}, {"measurement": "normalized growth", "setting": "locus YJL168C, strain set2, stronger effect = lower value", "value": "1.14 [resistant] (active)"}, {"measurement": "normalized growth", "setting": "locus YJL187C, strain SWE1 (second series), stronger effect = lower value", "value": "0.791 (active)"}]}
